Screens (PubChem)
In the library only some 3.5% were active in any assay of this set; here they are far more common.
TEAD-YAP inh: TEAD-YAP interaction inhibition, primary screen, TEAD-YAP interaction inhibitor project, luminescence, HEK-TIYL cells; TEAD-Gal4/YAP UAS-luciferase luminescence; 640,000 tested, 1.4% active; inhibition, % at 9.12 µM; in the data active means inhibition above about 32%;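 further: 0% = median of test compound wells and 100% = reference inhibitor wells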
FBW7 activator: FBW7 E3 ligase activators, primary screen, biochemical, AlphaScreen, human; AlphaScreen FBW7–phospho-cyclin E peptide binding, activator screen; normalized activity (activation), % at 26.1 µM; F-box/WD repeat-containing protein 7 (Homo sapiens), Q969H0; 650,000 tested, 0.13% active; in the data active means normalized activity above about 1.9%;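 further: purified mutant Fbw7 with reduced substrate affinity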
GPR151 activ: activators of human GPR151, primary screen, cell-based, PathHunter beta-arrestin, luminescence; PathHunter beta-arrestin GPR151 cells; activation, % at 11.2 µM; 650,000 tested, 1% active; AID 1508602, 2020; in the data active means activation above about 4.9%;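 further: 0% = median of compound wells and 100% = cells with positive control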
MITF inh: MITF inhibitors, primary screen, biochemical, AlphaScreen, human. Microphthalmia-associated transcription factor (Homo sapiens), O75030. AlphaScreen MITF homodimerization, bead proximity signal. inhibition, % at 2.6 µM. 650,000 tested, 0.91% active; in the data active means inhibition above about 50%;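 further: 0% = vehicle wells with protein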
Target sequence (O75030 whole entry, looked up): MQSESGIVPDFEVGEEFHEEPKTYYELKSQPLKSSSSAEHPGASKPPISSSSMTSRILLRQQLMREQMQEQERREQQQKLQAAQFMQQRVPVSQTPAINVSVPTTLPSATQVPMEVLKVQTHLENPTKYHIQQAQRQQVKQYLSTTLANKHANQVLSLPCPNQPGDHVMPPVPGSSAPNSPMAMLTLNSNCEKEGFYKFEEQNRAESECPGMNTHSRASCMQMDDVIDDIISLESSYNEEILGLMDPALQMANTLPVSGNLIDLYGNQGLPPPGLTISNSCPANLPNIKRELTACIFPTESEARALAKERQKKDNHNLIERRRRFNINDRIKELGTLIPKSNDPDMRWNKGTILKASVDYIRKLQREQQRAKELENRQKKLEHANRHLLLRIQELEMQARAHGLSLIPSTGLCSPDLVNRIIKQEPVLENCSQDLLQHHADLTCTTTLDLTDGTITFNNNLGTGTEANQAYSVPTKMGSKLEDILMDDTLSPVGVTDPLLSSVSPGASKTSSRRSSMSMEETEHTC
Active calls of the source: *.

SMILES | TEAD-YAP inh | FBW7 activator | GPR151 activ | MITF inh
O=S(=O)(c1ccccc1)N(C1CC1)C1CCN(CCc2ccccc2)CC1 | -2 | 0 | 0 | -6
CCOC(=O)c1cc(-c2ccccn2)nc2nc(SC)[nH]c(=O)c12 | -2 | 0 | 0 | 12
CC(C)CNC(=O)C(=O)NCc1ccc(Cl)cc1Cl | 2 | 0 | 0 | 5
N#CC1=C(N)Oc2cc3c(cc2C1c1cccc(Br)c1)OCO3 (stereo unspecified) | 61* | 0 | 0 | 20
COc1ccc(C2NC(=O)c3c(sc4c3CCC(C)C4)N2)cc1 (stereo unspecified) | -24 | 0 | 0 | -22
COc1cc(/C=C2\N=C(c3ccccc3)NNC2=O)cc(OC)c1OC | 49* | 0 | 0 | -2
C=C(C)CN(CC)C(=O)CC1(c2cccc(OC)c2)CC(=O)N(C2CCCC2)C1=O (stereo unspecified) | -44 | 0 | -1 | 8
N#CC(C#N)C(C#N)(C#N)C1CCC/C(=C\c2ccco2)C1=O (stereo unspecified) | -2 | -1 | 2 | 81*
COc1cccc(C(=O)/C=C\Nc2ccc(Br)cc2)c1 | 54* | 0 | -9 | -14
Fc1ccc(Nc2nc3nonc3nc2Nc2ccccc2F)cc1 | 83* | 0 | 3 | -2
C=CCc1cccc(/C=N/NC(=O)CCCO)c1O | 6 | 0 | 0 | 29
Nc1cc(-c2ccccc2)nn1Cc1cccc(Cl)c1 | 9 | 0 | 0 | -4
O=C(Nc1ccc2[nH]ncc2c1)c1cc(O[C@H]2CCNC2)ccn1 | 43* | 0 | 1 | 11
COc1ccccc1-c1nc2sc3c(c2c(=O)o1)CCCC3 | 68* | 0 | 3 | -3
Cn1c(-c2ccccc2)c(/C=C(\C#N)c2nn(CCO)c(N)c2C#N)c2ccccc21 | 50* | 0 | 0 | -8
Cc1c(C(=O)OCCOC(C)C)[nH]c2c1C(=O)CC(c1ccco1)C2 (stereo unspecified) | 60* | 0 | 0 | 5
CCC(C)Sc1ncnc2c1c(-c1ccccc1)cn2-c1ccc(OC)cc1 (stereo unspecified) | 2 | 0 | 2 | 9
c1cnc2c(CN3CCCCC3)cccc2c1 | 13 | 0 | 3 | -1
COC(=O)c1c(NC(=O)CN2C(=O)C3C4C=CC(C4)C3C2=O)sc(C)c1C (stereo unspecified) | -8 | 0 | 1 | 6
COc1ccc(-c2cn3nc(N4CCCC(C(=O)N5CCCCCC5)C4)sc3n2)cc1 (stereo unspecified) | 45* | 0 | 1 | 7
CN(C)c1ccc2c(c1)OC(N)=C(C#N)C2c1cccc(C(F)(F)F)c1 (stereo unspecified) | 57* | 0 | 0 | -1
COc1cccc(-n2cc(C(=O)Nc3nccs3)c3ccccc3c2=O)c1 | 43* | 0 | 1 | -6
COC(=O)C1=C(C)NC2=C(C(=O)CC(c3cccs3)C2)C1c1cc(OC)c(Br)cc1OC (stereo unspecified) | 60* | 0 | 1 | -3
CCCCC1CCC(C(=O)Nc2nnc(SCC(=O)NCC(=O)OCC)s2)CC1 (stereo unspecified) | 3 | 0 | 1 | 3
N#Cc1cc2cc3c(cc2nc1NCCNC(=O)NC1CCCCC1)OCO3 | -10 | 0 | 0 | 13
SMILES | TEAD-YAP inh | FBW7 activator | GPR151 activ | MITF inh
COc1ccc(C(=O)NC(=S)Nc2ccc(S(=O)(=O)Nc3nccs3)cc2)cc1 | -16 | 0 | 0 | -5
Cc1cccc(Cc2cnc(NC(=O)CCc3ccc(C)o3)s2)c1 | 32* | 0 | 0 | 14
Cc1ncn(-c2ccc(Nc3ncc4cccc(-c5cncnc5)c4n3)cc2)n1 | -23 | 0 | -2 | 6
Cc1cc(I)ccc1NCC(=O)N/N=C/c1c[nH]c2ccccc12 | 14 | 0 | 0 | 16
Cc1cnc(Nc2ccc(N3CCOCC3)cc2)nc1NCCOc1ccccc1 | 48* | 0 | 3 | 14
COC1CCN(Cc2c(C(=O)N3CCCC3)nc3ccccn23)CC1 | 4 | 0 | -1 | -6
O=C1c2cccc3cccc(c23)C(=O)N1CCc1ccc(Cl)cc1Cl | 3 | 0 | 1 | 7
CC[n+]1ccc(/C=C/c2ccc(OC)cc2OC)cc1 | 42* | 0 | -1 | 2
COc1ccc(-c2nsc3c(N4CCCCC4C)ncnc23)cc1 (stereo unspecified) | 93* | 0 | -1 | 10
COc1ccc(C2CC(c3ccc(Cl)cc3)n3nnnc3N2)cc1 (stereo unspecified) | 13 | 0 | 1 | 3
COc1cccc(OCC(=O)NCc2ccccn2)c1 | 7 | 1 | 0 | 9
CN1Cc2cccc(Nc3cc(Nc4cccc5c4C(=O)N(C)C5)c(C(F)(F)F)cn3)c2C1=O | -5 | 0 | 0 | 16
CCCCCC(=O)N/N=C1\CCc2ccccc21 | -2 | 0 | 0 | 9
Cc1ccc(S(=O)(=O)Nc2cc(C(=O)N3CCOCC3)ccc2N2CCCCC2)cc1 | 2 | 0 | 0 | -4
CCCOc1ccc(C(=O)NN)cc1OC | 47* | 1 | -2 | 15
FC(F)(F)c1cnc(Nc2ccccn2)cc1Nc1ccccn1 | 54* | 0 | -1 | 4
COc1ccccc1N1CCN(CCCNC(=O)Nc2ccc(Br)cc2)CC1 | 3 | 2.9* | -1 | -12
Cc1cc([N+](=O)[O-])ccc1-c1ccc(/C=C2/C(=O)NC(=O)N(Cc3ccco3)C2=O)o1 | -3 | 0 | -2 | 68*
Cc1c(C)c(C2=NON3N(C(=O)c4cccc([N+](=O)[O-])c4)c4ccccc4N23)c(C)c(C)c1Cl | -1 | 0 | 0 | -7
CC(C)NC(=O)NC(=O)COc1ccccc1C#N | -35 | 0 | -1 | -5
COc1ccc(O)c(/C=N/N=C2/NC(=O)C(C)S2)c1 (stereo unspecified) | 68* | 0 | -8 | -7
COc1ccc(CN2CCN(C(=O)CCC3CCCC3)CC2)c(OC)c1 | 2 | 0 | 0 | 48
CS(=O)(=O)N(CC(=O)Nc1cccc(F)c1)c1ccccc1F | -1 | 0 | 5 | -4
COc1cccc(NC(=O)c2cccc(I)c2)c1 | -19 | 0 | 0 | 3
Cc1cc2cc3c(cc2c(C)n1)c1ccccc1n3C | 63* | 0 | -1 | -8
SMILES | TEAD-YAP inh | FBW7 activator | GPR151 activ | MITF inh
CCCOC(=O)c1cccc(NC(=O)c2cncc(Br)c2)c1 | -24 | 0 | -2 | 8
CCCCOc1ccc(NC(=O)CC)cc1 | -16 | 0 | 1 | 7
COc1cccc(-c2ccc(Cn3c(C)nc4cc(N)c(C)nc43)cc2)c1 | -2 | 0 | -1 | 8
COc1cccc(NC(=O)Cn2c(C)cc(=O)c3ccccc32)c1 | 54* | 0 | 0 | 13
COc1ccc(N=c2ccc3ccccc3n2C)cc1 | -71 | 0 | 0 | 17
COc1ccccc1C(=O)NC(=S)Nc1ccccc1[N+](=O)[O-] | 45* | 0 | -1 | 1
